Compound activity from PubChem BioAssay.
Most compounds without a hit are left out; they make up all but 1.4% or so of the library.
PglD inh – inhibitors of Campylobacter jejuni PglD acetyltransferase; purified PglD enzyme, DTNB colorimetric CoA detection; inhibition, % at 12.5 µM; 360,000 compounds, 0.098% hits; in the data active = inhibition above about 16%, passing the limit was not always enough
CFTR F508del cor – CFTR F508del correction in bronchial cells; CFBE cells, YFP halide quenching; stimulated with forskolin plus potentiator P3; % fluorescence drop versus neutral controls; activity (quench increase), % at 7.58 µM; 350,000 compounds, 0.36% hits;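 active = mean added fluorescence quench of at least 8% versus neutral control, with both replicates also reaching 8%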;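 note: cells transiently co-express mutant CFTR-F508del with the halide-sensitive YFP; corrector assay measuring rescue of mutant channel to the surface after 24 h compound exposure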
ARNT TACC3 PPI – ARNT/TACC3 interaction disruption; Q9Y6A5; AID 623870; inhibition, % at 9.99 µM; AlphaScreen His-ARNT PAS-B/GST-TACC3 binding, luminescence; TACC3 fragment carries E629A point mutation; 390,000 compounds, 0.66% hits;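 active = mean inhibition of replicates at least 50% and at least half of replicates each reaching 50%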;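 note: 0% = complete ARNT plus TACC3 wells and 100% = ARNT alone without TACC3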
C2C12 statin – suppressors of simvastatin-induced myotoxicity in C2C12 myotubes; ATP luminescence, 48 h; scaled: DMSO 0, geranylgeraniol control 100; rescue of ATP level, % at 7.49 µM; 330,000 compounds, 0.78% hits; AID 602340;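 active = mean ATP rescue above about 67%, or every replicate alone reaching that limit, limit read from the data, passing the limit was not always enough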;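 note: myotubes were challenged with 10 µM simvastatin during compound exposure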
ARNT Alpha ctr-1 – counter-screen for ARNT/TACC3 inhibitors: AlphaScreen artifacts | AID 651705 | 1,200 compounds, 50% hits | His-ARNT PASB-GST AlphaScreen artifact counter-screen, luminescence | shares compounds with ARNT TACC3 PPI | AC50, µM (highest dose often 68 µM), for the others: at the top dose activity change, negative = signal decrease;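 active = every separate test run was called active for a drop in luminescence, with AC50 within twice the top valid dose, actives reach about 71 µM in these data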
ARNT Alpha ctr-2 – AlphaScreen artifact flagged for ARNT-TACC3 inhibitors | shares compounds with ARNT TACC3 PPI | 45 compounds, 70% hits | AC50, µM | Dual-tagged His-ARNT PASB-GST AlphaScreen artifact counter-screen;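 active = luminescence drop, with half-maximal potency fitted within twice the sample's top valid dose, cut at about 70 µM in these data; inactive = the rest, including signal moving the wrong way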
Active calls of the source: *; x = no result shown; + = active, no number; [ ] = remark or other dose.

SMILES | PglD inh | CFTR F508del cor | ARNT TACC3 PPI | C2C12 statin | ARNT Alpha ctr-1 | others
Cc1[nH]cnc1CN1CCc2c(c3ccccc3n2C)C1=O | -0.9 | 1.2 | 27.9* | -11.8 | -8.4%
Cc1nnc(NC(=O)c2ccc(S(=O)(=O)N3CCCCC3)cc2)o1 | x | x | x | x | x | ARNT Alpha ctr-2=>136
COc1ccccc1CNC(=O)C[C@H]1C[C@H]2c3cc(N(C)C)ccc3O[C@H]2[C@@H](CO)O1 | 1.7 | 3.0 | 3.2 | 1.8 | x
CCc1nnc(NC(=O)C(NC(=O)c2ccccc2Cl)C(C)C)s1 (configuration not stated) | x | -2.2 | -1.8 | x | x
CO[C@@H]1CN(C)C(=O)c2ccc(NC(=O)c3ccccn3)cc2OC[C@@H](C)N(C(=O)C2CC2)C[C@H]1C | 5.4 | 0.5 | 56.7* | 2.9 | 31.8µM*
COc1ccc([N+](=O)[O-])cc1/C=N/NC(=O)CNC(=O)c1cccc(F)c1 | -8.2 | 1.5 | 51.3* | x | -11.9%
CC1(c2ccccc2)NC(=O)N(CC(=O)Nc2nc(-c3ccccn3)cs2)C1=O (configuration not stated) | 2.9 | 6.8 | 60.8* | -6.2 | 56.2µM*
Cc1ccc(S(=O)(=O)N(C)C[C@@H]2Oc3ccc(N(C)C)cc3CC(=O)N([C@H](C)CO)C[C@@H]2C)cc1 | 0.6 | 2.9 | -0.8 | -10.6 | x
O=C(CN1CCCC1)NCC12CC3CC(CC(C3)C1)C2 | x | x | -6.4 | -9.5 | x
CN(C)CCCNC(=O)c1ccc(-c2cc(O)c3ncccc3c2)cc1 | -1.2 | 2.5 | 59.7* | 9.6 | 13.8µM*
CCNC(=O)C[C@H]1CC[C@H]2[C@H](COc3ccc(NC(=O)Nc4ccc(Cl)cc4)cc3C(=O)N2C)O1 | 1.9 | -0.8 | -0.5 | 15.6 | x
CC1CCN(C(=O)COC(=O)c2ccc([N+](=O)[O-])o2)CC1 | 2.3 | -0.5 | 17.6* | 3.2 | -4.5%
Cc1ccc(-c2nc(C)sc2CC(=O)NCc2ccco2)cc1 | -2.3 | x | + | 8.2 | -11.9%
Cc1c(C(=O)N(C)C)sc2nc(-c3ccccn3)[nH]c(=O)c12 | -3.0 | x | 71.8* | x | 23µM* | ARNT Alpha ctr-2=15.3*
CC=Cc1ccc2n(c1=O)C[C@H]1[C@H](CO)[C@@H](C(=O)NC3CCC3)[C@@H]2N1S(=O)(=O)c1cn(C)cn1 (mixture of isomers) | 0.3 | x | + | 23.4 | -1.6%[38 µM]
O=C(Cc1ccccc1)Nc1nnc(-c2ccco2)o1 | x | -0.9 | 65.5* | x | -19.2%
O=C(N[C@H]1CC[C@H](CCn2cc(-c3ccccn3)nn2)O[C@H]1CO)c1ccncc1 | -0.6 | 1.4 | 66.1* | -7.4 | 38.5µM*
CC(Sc1nncn1C)C(=O)Nc1ccc(Cl)cn1 (configuration not stated) | 7.8 | -1.3 | 1.1 | x | x
Cc1ccc(C2=CSC3=NS(=O)(=O)CCN23)cc1 | x | -1.0 | 50.3* | x | -7.9%
Cc1ccc(OCC(=O)Nc2nc(-c3ccccn3)cs2)c(C)c1 | -0.8 | -0.9 | 11.4 | -5.4 | x
CCOC(=O)c1c(C)[nH]c(N=Nc2cccc(OC)c2)c1C | -5.7 | 0.7 | 7.2 | 1.5 | x
O=C1CN(C(=O)COC(=O)c2ccc([N+](=O)[O-])o2)c2ccccc2N1 | -1.3 | 0.5 | 41.6* | 3.4 | -1.4%
C[C@H](CO)N1C[C@H](C)[C@@H](CN(C)S(=O)(=O)c2ccc(Cl)cc2)Oc2c(NC(=O)Nc3cccc4ccccc34)cccc2C1=O | -2.1 | 2.8 | 52.3* | 54.7 | 23.8µM*
Nc1ccccc1N=Nc1ccccc1N | -0.2 | -4.2 | 22.5 | -0.8 | x
C=CCn1c(Cc2csc(N)n2)nnc1SCC(=O)Nc1ccc(C(=O)OCC)cc1 | -3.2 | x | 61.1* | -3.7 | -30.2%
SMILES | PglD inh | CFTR F508del cor | ARNT TACC3 PPI | C2C12 statin | ARNT Alpha ctr-1 | others
Cc1noc(C)c1S(=O)(=O)N(C)C[C@H]1Oc2ccc(NS(=O)(=O)c3ccccc3)cc2CC(=O)N([C@H](C)CO)C[C@H]1C | -1.6 | -0.2 | -5.1 | -13.8 | x
C=CCSc1nnc(-c2cccc3ccccc23)o1 | 1.2 | 0.8 | 57.5* | 2.2 | 33.7µM*
Cc1ccc(S(=O)(=O)CCC(=O)Nc2nc(-c3ccccn3)cs2)cc1 | -4.0 | -4.6 | 80.3* | 6.1 | 71.4µM*
CO[C@H]1CN(C)C(=O)c2ccc(NC(=O)c3cnccn3)cc2OC[C@@H](C)N(C(=O)C2CC2)C[C@H]1C | -0.7 | -3.1 | 1.8 | -11.7 | x
Cn1ccnc1-c1nc2ccccc2[nH]c1=O | 0.2 | -1.1 | 71.4* | -9.8 | -11.5%
COc1cccc(C(=O)Nc2nnc(CCS(=O)(=O)c3ccc(C)cc3)s2)c1 | 0.3 | -3.2 | -34.3 | 4.5 | x
O=S(=O)(N[C@H]1CC[C@H](CCn2cc(-c3ccccn3)nn2)O[C@@H]1CO)c1cccc(Cl)c1 | 4.9 | 0.5 | 108.5* | 2.0 | 48.6µM*
O=C(CCc1ccccc1)Nc1nnc(-c2ccccn2)o1 | x | x | 51.8* | x | -5.7%
CN1C(=O)c2cc(NC(=O)c3cccs3)ccc2OC[C@H]2O[C@@H](CC(=O)NCCN3CCCCC3)CC[C@@H]21 | 0.8 | -0.2 | 9.0 | 8.8 | x
C[C@@H]1CCCCO[C@@H](CN(C)C(=O)Nc2ccc3c(c2)OCO3)[C@H](C)CN([C@@H](C)CO)C(=O)c2cc(N(C)C)ccc2O1 | x | 2.2 | x | -31.6 | x
CC(C)N1C(=O)CCC1C(=O)N1CCN(c2ccc(F)cc2)CC1 (configuration not stated) | -0.7 | 1.4 | 2.9 | 0.1 | x
O=C(Cc1cccnc1)N[C@H]1CC[C@H](CCn2cc(Cc3ccccc3)nn2)O[C@H]1CO | -2.8 | -1.3 | -13.1 | 3.2 | x
Cc1ccc2[nH]c3c(c2c1)CCCC3NCCO (configuration not stated) | -4.1 | -1.0 | 43.1* | -1.2 | -22.2%
COC(=O)c1cccc(NC(=O)Nc2ccccc2OC)c1 | x | -5.0 | -4.8 | x | x
O=C(NCC1CCCO1)c1onc(CSc2ccc(F)cc2)c1C(=O)O (configuration not stated) | 2.5 | 4.2 | 23.6* | 5.3 | -3.7%
COc1ccc2c3c([nH]c2c1)[C@H](CO)N(CC1CCOCC1)CC31CN(C(=O)C2CCOCC2)C1 | x | 2.1 | x | x | x
Cc1nnc(NC(=O)C2CCN(S(=O)(=O)c3cc([N+](=O)[O-])ccc3Cl)CC2)o1 | 3.5 | -0.8 | 51.6* | 0.6 | -20.3%
